From PubChem BioAssay AID1159580 (chemical genetic matrix, 2015)
Values joined by “and” are separate entries in the source; they are usually repeats but may differ in a detail not shown here. Equal entries are not always repeated. In all, about 5,500 compounds went through this assay and about 2,000 (36%) were called active. About 18% were inconclusive and are not listed. Rule as the data show it: active = normalized growth mostly below about 0.91 (no sharp cut-off); inconclusive = no clear call, values can overlap the other calls; inactive = mostly above about 0.92. The list shows a part of the results.

Test: chemical genetic growth profiling, strain panel (AID 1159580);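 also: tested at 20 µM; growth read once vehicle control cultures reached saturation at 30 °C; 1 = growth at the plate median or of vehicle wells; lower values mean less growth of the strain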
Conditions: S. cerevisiae deletion strains, growth OD

Measured: normalized growth

COC(=O)C[C@H]1C2(C)CC34OC5(C)O[C@@]6([C@H](OC(C)=O)C(OC(C)=O)[C@]7(C)C(/C(=C(/O)C(C)C)C(=O)O[C@H]7c7ccoc7)[C@@]6(O5)[C@H](OC(C)=O)[C@@]3(O)C2OC(=O)C(C)C)[C@]14C (stereo partly drawn)
inactive: locus YAL021C, strain ccr4, active compounds read low 1.01 | locus YAL026C, strain drs2, active compounds read low 0.995 | locus YAL030W, strain snc1, active compounds read low 0.997 | locus YBL061C, strain skt5, active compounds read low 1.01 | locus YBR009C, strain hhf1, active compounds read low 1.01 | locus YBR021W, strain FUR4, active compounds read low 1.06 | locus YBR023C, strain chs3, active compounds read low 1 | locus YBR171W, strain sec66, active compounds read low 0.994 | locus YBR229C, strain ROT2, active compounds read low 0.955 | locus YBR231C, strain swc5, active compounds read low 1 | locus YBR279W, strain paf1, active compounds read low 0.996 | locus YCL011C, strain gbp2, active compounds read low 0.989 | locus YCL016C, strain dcc1, active compounds read low 1.02 | locus YCL029C, strain bik1, active compounds read low 1.01 | locus YCL061C, strain MRC1, active compounds read low 1 | locus YCL069W, strain vba3, active compounds read low 0.998 | locus YCR088W, strain abp1, active compounds read low 0.992 | locus YDL005C, strain med2, active compounds read low 0.982 | locus YDL035C, strain GPR1, active compounds read low 0.976 | locus YDL040C, strain nat1, active compounds read low 0.978 | locus YDL074C, strain BRE1, active compounds read low 0.986 | locus YDL101C, strain DUN1, active compounds read low 1 | locus YDL134C, strain PPH21, active compounds read low 1.02 | locus YDL185W, strain tfp1, active compounds read low 0.956 | locus YDL192W, strain arf1, active compounds read low 0.986 | locus YDR001C, strain nth1, active compounds read low 1 | locus YDR069C, strain doa4, active compounds read low 1 | locus YDR101C, strain arx1, active compounds read low 1 | locus YDR137W, strain rgp1, active compounds read low 0.953 | locus YDR159W, strain sac3, active compounds read low 0.975 | locus YDR162C, strain NBP2, active compounds read low 0.973 | locus YDR195W, strain ref2 0.959 | locus YDR297W, strain sur2, active compounds read low 1.02 | locus YDR318W, strain mcm21, active compounds read low 0.994 | locus YDR334W, strain swr1, active compounds read low 0.991 | locus YDR335W, strain msn5, active compounds read low 0.993 | locus YDR388W, active compounds read low 0.994 | locus YDR392W, strain spt3, active compounds read low 1.05 | locus YDR502C, strain sam2, active compounds read low 1.03 | locus YEL003W, strain gim4, active compounds read low 0.995 | locus YEL037C, strain rad23, active compounds read low 0.997 | locus YEL061C, strain CIN8 (second series), active compounds read low 0.994 | locus YEL061C, strain CIN8, active compounds read low 1 | locus YER015W, strain faa2, active compounds read low 1.01 | locus YER016W, strain bim1, active compounds read low 0.981 | locus YER110C, active compounds read low 0.992 | locus YER111C, strain swi4, active compounds read low 0.985 | locus YER155C, strain BEM2 (second series), active compounds read low 1.01 | locus YER155C, strain BEM2, active compounds read low 1.01 | locus YER167W, strain BCK2, active compounds read low 0.99 | locus YFR010W, strain ubp6, active compounds read low 0.982 | locus YGL078C, strain dbp3, active compounds read low 0.98 | locus YGL086W, strain mad1, active compounds read low 1.01 | locus YGL167C, strain pmr1, active compounds read low 0.995 | locus YGL173C, strain kem1, active compounds read low 0.997 | locus YGL227W, strain vid30, active compounds read low 0.987 | locus YGL240W, strain doc1, active compounds read low 0.975 | locus YGL248W, strain PDE1, active compounds read low 0.997 | locus YGL253W, strain hxk2, active compounds read low 0.975 | locus YGR078C, strain PAC10, active compounds read low 1 | locus YGR135W, strain pre9, active compounds read low 1.06 | locus YGR252W, strain gcn5, active compounds read low 1.04 | locus YHR013C, strain ard1, active compounds read low 1 | locus YHR027C, strain rpn1, active compounds read low 1.02 | locus YHR030C, strain SLT2, active compounds read low 0.947 | locus YHR079C, strain IRE1 (second series), active compounds read low 0.997 | locus YHR079C, strain IRE1, active compounds read low 0.983 | locus YHR094C, strain hxt1, active compounds read low 0.998 | locus YHR129C, strain ARP1, active compounds read low 1 | locus YHR142W, strain chs7, active compounds read low 1 | locus YHR200W, strain rpn10, active compounds read low 0.996 | locus YIL066C, strain RNR3, active compounds read low 0.963 | locus YIL073C, strain SPO22, active compounds read low 0.966 | locus YIL125W, strain kgd1, active compounds read low 1 | locus YIR030C, strain dcg1, active compounds read low 1 | locus YJL092W, strain hpr5, active compounds read low 0.997 | locus YJL095W, strain BCK1 (second series), active compounds read low 1 | locus YJL095W, strain BCK1, active compounds read low 1.02 and 0.966 | locus YJL115W, strain asf1, active compounds read low 0.989 | locus YJL129C, strain trk1, active compounds read low 0.975 | locus YJL134W, strain LCB3, active compounds read low 0.994 | locus YJL154C, strain vps35, active compounds read low 1 | locus YJL164C, strain tpk1, active compounds read low 1.01 | locus YJL166W, strain qcr8, active compounds read low 0.983 | locus YJL168C, strain set2, active compounds read low 1.01 | locus YJL187C, strain SWE1 (second series), active compounds read low 1.01 | locus YJL187C, strain SWE1, active compounds read low 1.01 | locus YJR066W, strain TOR1, active compounds read low 0.928 | locus YJR075W, strain HOC1, active compounds read low 1.02 | locus YKL009W, strain mrt4, active compounds read low 0.979 | locus YKL068W, active compounds read low 0.986 | locus YKL160W, strain elf1, active compounds read low 1.01 | locus YKR001C, strain vps1, active compounds read low 1 | locus YKR026C, strain gcn3, active compounds read low 0.995 | locus YKR091W, strain srl3, active compounds read low 0.996 | locus YLL001W, strain dnm1, active compounds read low 1.02 | locus YLL026W, active compounds read low 0.987 | locus YLL041C, strain sdh2, active compounds read low 0.988 | locus YLR027C, strain aat2, active compounds read low 1 | locus YLR039C, strain RIC1, active compounds read low 0.863 | locus YLR058C, strain SHM2, active compounds read low 0.987 | locus YLR102C, strain apc9, active compounds read low 1 | locus YLR113W, strain HOG1, active compounds read low 1.01 | locus YLR221C, strain rsa3, active compounds read low 0.992 | locus YLR258W, strain gsy2, active compounds read low 1.01 | locus YLR262C, strain YPT6 (second series), active compounds read low 0.924 | locus YLR268W, strain sec22, active compounds read low 0.986 | locus YLR320W, strain mms22, active compounds read low 0.988 | locus YLR342W, strain FKS1, active compounds read low 0.996 | locus YLR357W, strain rsc2, active compounds read low 0.997 | locus YLR370C, strain arc18, active compounds read low 0.99 | locus YLR371W, strain rom2, active compounds read low 0.99 | locus YLR384C, strain iki3, active compounds read low 0.994 | locus YLR418C, strain cdc73, active compounds read low 1.07 | locus YML016C, strain PPZ1, active compounds read low 0.995 | locus YML032C, strain rad52, active compounds read low 0.982 | locus YML120C, strain ndi1, active compounds read low 0.995 | locus YML124C, strain tub3, active compounds read low 1.01 | locus YMR058W, strain fet3, active compounds read low 1.01 | locus YMR078C, strain ctf18, active compounds read low 0.998 | locus YMR125W, strain sto1, active compounds read low 1.01 | locus YMR129W, active compounds read low 0.997 | locus YMR205C, strain PFK2, active compounds read low 0.992 | locus YMR223W, strain ubp8, active compounds read low 1.02 | locus YMR231W, strain pep5, active compounds read low 0.957 | locus YMR263W, strain SAP30, active compounds read low 0.992 | locus YMR307W, strain GAS1, active compounds read low 0.926 | locus YNL067W, strain RPL9B, active compounds read low 1.02 | locus YNL071W, strain lat1, active compounds read low 0.998 | locus YNL153C, strain GIM3, active compounds read low 1.02 | locus YNL183C, strain NPR1, active compounds read low 0.954 | locus YNL209W, strain ssb2, active compounds read low 0.994 | locus YNL233W, strain BNI4, active compounds read low 1.04 | locus YNL248C, strain rpa49, active compounds read low 0.989 | locus YNL250W, strain rad50, active compounds read low 0.987 | locus YNL271C, strain bni1, active compounds read low 0.999 | locus YNL298W, strain CLA4, active compounds read low 0.994 | locus YNL307C, strain MCK1, active compounds read low 1.01 | locus YNL322C, strain KRE1 (second series), active compounds read low 0.982 | locus YNR049C, strain mso1, active compounds read low 0.994 | locus YNR052C, strain pop2, active compounds read low 1.02 | locus YOL012C, strain htz1 1.3 | locus YOL147C, strain pex11, active compounds read low 1.01 | locus YOR001W, strain rrp6, active compounds read low 0.947 | locus YOR061W, strain CKA2, active compounds read low 0.962 | locus YOR069W, strain VPS5, active compounds read low 1 | locus YOR070C, strain gyp1, active compounds read low 0.987 | locus YOR080W, strain dia2, active compounds read low 0.977 | locus YOR083W, strain WHI5, active compounds read low 1.02 | locus YOR106W, strain vam3, active compounds read low 1.01 | locus YOR136W, strain idh2, active compounds read low 1 | locus YOR144C, strain elg1, active compounds read low 1 | locus YOR184W, strain ser1, active compounds read low 0.987 | locus YOR231W, strain MKK1, active compounds read low 0.981 | locus YOR265W, strain rbl2, active compounds read low 0.994 | locus YOR270C, strain vph1, active compounds read low 0.87 | locus YOR290C, strain snf2, active compounds read low 0.979 | locus YOR316C, strain cot1, active compounds read low 1.01 | locus YPL051W, strain arl3, active compounds read low 0.999 | locus YPL078C, strain atp4, active compounds read low 1.01 | locus YPL106C, strain sse1, active compounds read low 1.06 | locus YPL240C, strain hsp82, active compounds read low 0.99 | locus YPL256C, strain CLN2, active compounds read low 0.98 | locus YPR119W, strain clb2, active compounds read low 0.997 | locus YPR141C, strain kar3, active compounds read low 0.969 | locus YPR163C, strain tif3, active compounds read low 1.01 | locus YPR167C, strain met16, active compounds read low 0.993 | strain wtn01, active compounds read low 1
